Inconclusive results are not listed. A call without a number means that no potency is given here. Active and inactive are the calls of the source. Calls come from the whole dose curve; as a rule, active = well fitted curve in the direction sought with a large enough effect; inconclusive = small, poorly fitted or top-dose-only effect, or another doubt; inactive = no such curve, though single readings can be large; an effect the other way counts as inactive or inconclusive.
Experiments:
[1] = qHTS of pediatric cancer cell lines to identify multiple opportunities for drug repurposing: Primary screen for LAN-5 cells (AID 1347100)
Excerpt: (§1) Drug repurposing or repositioning has been offered as a strategy for drug development in oncology programs. This approach has special potential for childhood cancers and other rare or orphan diseases, where the expected return on new drug development has been a disincentive to pharmaceuticals.
(§2) In this project we exploit the poly-pharmacology of drugs to discover new indications via phenotypic screening of a panel of 19 well-characterized cell lines derived from solid tumors seen in children and adolescents. The goal is to identify approved drugs with previously unrecognized anticancer properties that has the potential to reveal new mechanisms and biological processes involved in carcinogenesis or drug resistance. We employed a titration-based paradigm (quantitative high-throughput screening or qHTS), where all compounds were tested at multiple concentrations for their effect on cell viability. Concentration-response curves (CRCs) were derived directly from the primary screen, and both potency and efficacy values were used to identify compounds with robust bioactivity profiles. We screened the NIH Chemical Genomics Center (NCGC) Pharmaceutical Collection (NPC) and Mechanism Interrogation Plate (MIPE) small molecule collections of approved and investigational compounds against these cell lines; and measured metabolically active cells after 48 hours of compound treatment as a proxy for cell viability.
(§3) Assay Submitter: Nathalia J. Martinez, National Center for Advancing Translational Sciences, National Institutes of Health, Rockville, MD, USA; email: natalia.martinez@nih.gov
(§4) [1] Shen, M et al. Quantitative high-throughput phenotypic screening of pediatric cancer cell lines identifies multiple opportunities for drug repurposing. Oncotarget 2017 Dec 19;9(4):4758-4772. PMID 29435139.
(§5) The cells were obtained from University of North Carolina (UNC), Pediatric Preclinical Testing Program (PPT), and Coriell Institute (CI).
(§6) qHTS cell viability assay:
(§7) Cells were assayed in growth media at a density of 500-1,000 cells/well. Five microliters of cells were dispensed into 1,536-well, white, solid-bottom, TC-treated plates (Greiner Bio One) using a multidrop dispenser and incubated at 37 degrees C, 5% CO2, under a humidified atmosphere for 5 hours. Twenty-three nanoliters of compounds and controls (neutral control DMSO or positive control bortezomib at final concentration of 2.3 µM) were subsequently transferred by Kalypsys pintool. For primary screens, the MIPE collection was tested at 11-point dilutions (final concentrations range from 0.78 nM to 46 µM) and the NPC collection at 8-point dilutions (final concentrations range from 0.59 nM to 46 µM). Compounds tested in follow-up screens were assayed at 11-point dilutions. Cells were incubated for 48 hours, followed by addition of 3 µL of CellTiter-Glo (Promega). After a 15 min incubation at room temperature, samples were analyzed for luminescence intensity using a ViewLux High-throughput CCD imager equipped with clear filters.

[2] = qHTS of pediatric cancer cell lines to identify multiple opportunities for drug repurposing: Primary screen for BT-12 cells (AID 1347101); note: nearly all actives have a fitted effect of over 25% in size
Outline: (§8)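 Cells (500-1,000/well) rested 5 h, then received compounds for 48 h; metabolically active cells were measured by CellTiter-Glo luminescence. Final concentrations spanned up to 46 µM (MIPE, 11-point) or 0.59 nM-46 µM (NPC, 8-point) in primary screens, 11-point in follow-ups.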

[3] = qHTS of pediatric cancer cell lines to identify multiple opportunities for drug repurposing: Primary screen for Rh18 cells (AID 1347102); note: nearly all actives have a fitted effect of over 65% in size
Outline: (§9)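 Viability after 48 h compound treatment at 37C, 500-1,000 cells/well, read as ATP luminescence with CellTiter-Glo. Primary screens used 11-point (MIPE, 0.78 nM-46 µM) or 8-point (NPC, 0.59 nM-46 µM) final concentrations; follow-up screens used 11-point dilutions.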

[4] = qHTS of pediatric cancer cell lines to identify multiple opportunities for drug repurposing: Primary screen for OHS-50 cells (AID 1347103); note: nearly all actives have a fitted effect of over 40% in size
Outline: as §8

[5] = qHTS of pediatric cancer cell lines to identify multiple opportunities for drug repurposing: Primary screen for RD cells (AID 1347104); note: nearly all actives have a fitted effect of over 55% in size
Outline: (§10)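 Phenotypic viability qHTS, 48 h compound exposure, CellTiter-Glo luminescence read-out; multi-concentration dosing so that potency and efficacy derive directly from the primary screen's curves.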

[6] = qHTS of pediatric cancer cell lines to identify multiple opportunities for drug repurposing: Primary screen for MG 63 (6-TG R) cells (AID 1347105); note: nearly all actives have a fitted effect of over 50% in size
Outline: as §10

[7] = qHTS of pediatric cancer cell lines to identify multiple opportunities for drug repurposing: Primary screen for control Hh wild type fibroblast cells (AID 1347106);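 note: series mostly up to about 46 µM; a drop in luminescence marks cytotoxicity and a rise apparent proliferation; nearly all actives have a fitted effect of over 55% in size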
Excerpt: as §1, §2, §3, §4, §5, §6, §7

[8] = qHTS of pediatric cancer cell lines to identify multiple opportunities for drug repurposing: Primary screen for Rh30 cells (AID 1347107); note: series mostly up to about 46 µM; nearly all actives have a fitted effect of over 75% in size
Outline: as §9

[9] = qHTS of pediatric cancer cell lines to identify multiple opportunities for drug repurposing: Primary screen for Rh41 cells (AID 1347108);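 note: series mostly up to about 46 µM; luminescence drop marks cytotoxic hits; nearly all actives have a fitted effect of over 70% in size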
Outline: as §10

[10] = target: N-terminal Xaa-Pro-Lys N-methyltransferase 1 (Homo sapiens) (UniProt Q9BV86); assay: qHTS Assay for Inhibitors of N-terminal methyltransferase 1 (NTMT1): LOPAC validation of the NTMT1 SAHH-coupled ThioGlo3 Assay (AID 1347143); conditions: recombinant NTMT1, SAHH-coupled ThioGlo3 fluorescence;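 note: SAH from peptide methylation measured as thiol fluorescence via SAHH coupling and ThioGlo3; potency is the fitted concentration of half-maximal effect; nearly all actives have a fitted effect of over 70% in size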
Sequence of N-terminal Xaa-Pro-Lys N-methyltransferase 1 (Homo sapiens) (Q9BV86 whole entry, looked up): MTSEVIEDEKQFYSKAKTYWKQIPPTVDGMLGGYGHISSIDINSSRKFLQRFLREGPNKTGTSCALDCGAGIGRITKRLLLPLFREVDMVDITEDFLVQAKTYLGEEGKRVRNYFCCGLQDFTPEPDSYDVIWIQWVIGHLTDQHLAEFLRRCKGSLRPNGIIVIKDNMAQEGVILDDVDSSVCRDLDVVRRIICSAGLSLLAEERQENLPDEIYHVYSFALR
Outline: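 Recombinant human NTMT1 (125nM) was pre-incubated 1 min at room temperature with compounds over a concentration range, then a mix of 100uM SAM, 10uM SAHH and 15uM ThioGlo3 (concentrations in added reagent) was added. ThioGlo3 fluorescence (ex 340/em 450nm) after 30 min was normalized to the initial reading.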

Row | Structure (SMILES) | outcome [1] | outcome [2] | outcome [3] | outcome [4] | outcome [5] | outcome [6] | outcome [7] | outcome [8] | outcome [9] | Potency [10]
1 | O=C1c2ccccc2C(=O)c2c1ccc(O)c2O | inactive | inactive | inactive | inactive | inactive | inactive | inactive | inactive | inactive | 
2 | CC(=O)Oc1cccc2c1C(=O)c1c(OC(C)=O)cc(C(=O)O)cc1C2=O |  | inactive | inactive |  | inactive |  | inactive | inactive | inactive | 
3 | Nc1ccc(N=Nc2ccccc2)c(N)n1 | inactive | inactive | inactive |  | inactive | inactive | inactive | inactive | inactive | 
4 | CN(C)CCCSc1ccccc1NC(=O)/C=C/c1ccccc1 |  |  | inactive |  |  | inactive | inactive | inactive | inactive | 
5 | O=C(O)CCC(=O)c1ccc(-c2ccccc2)cc1 | inactive | inactive | inactive | inactive | inactive | inactive | inactive | inactive | inactive | 
6 | Oc1ccc(/C=C/c2cc(O)cc(O)c2)cc1 | inactive | inactive | inactive | inactive | inactive |  | inactive | inactive | inactive | 50.1 µM (active)
7 | O=C(OCc1ccccc1)c1ccc(O)cc1 | inactive | inactive | inactive |  | inactive | inactive | inactive | inactive | inactive | 
8 | COc1ccc2nc(NC(=O)Nc3ccccc3)sc2c1 | inactive | inactive | inactive |  | inactive | inactive | inactive | inactive | inactive | 
